Assay results reported in PubChem BioAssay AID1159580 (chemical genetic matrix, 2015).
Where “and” joins values, the source holds several entries; their conditions need not be identical. Identical values can stand only once. Among all 5,500 compounds or so, about 2,000 (36%) were called active. Another 18% or so got no clear call; they are omitted. Rule as the data show it: active = normalized growth mostly below about 0.91 (no sharp cut-off); inconclusive = no clear call, values can overlap the other calls; inactive = mostly above about 0.92. The list shows a part of the results.

Experiment: chemical genetic growth profiling, strain panel (AID 1159580);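 also: tested at 20 µM; growth read once vehicle control cultures reached saturation at 30 °C; 1 = growth at the plate median or of vehicle wells; lower values mean less growth of the strain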
Conditions: S. cerevisiae deletion strains, growth OD

Measured: normalized growth

Cc1ncc([N+](=O)[O-])n1CCO
inactive: locus YAL013W, strain DEP1, active compounds read low 0.989 | locus YAL021C, strain ccr4, active compounds read low 0.983 | locus YAL026C, strain drs2, active compounds read low 1 | locus YAL030W, strain snc1, active compounds read low 0.971 | locus YBL061C, strain skt5, active compounds read low 0.98 | locus YBR009C, strain hhf1, active compounds read low 1.01 | locus YBR021W, strain FUR4, active compounds read low 0.998 | locus YBR023C, strain chs3, active compounds read low 0.976 | locus YBR171W, strain sec66, active compounds read low 0.982 | locus YBR229C, strain ROT2, active compounds read low 0.944 | locus YBR231C, strain swc5, active compounds read low 0.999 | locus YBR279W, strain paf1, active compounds read low 0.975 | locus YCL011C, strain gbp2, active compounds read low 0.945 | locus YCL016C, strain dcc1, active compounds read low 0.968 | locus YCL029C, strain bik1, active compounds read low 0.986 | locus YCL061C, strain MRC1, active compounds read low 0.992 | locus YCL069W, strain vba3, active compounds read low 0.985 | locus YCR088W, strain abp1, active compounds read low 0.974 | locus YDL005C, strain med2, active compounds read low 0.968 | locus YDL035C, strain GPR1, active compounds read low 0.967 | locus YDL040C, strain nat1, active compounds read low 0.98 | locus YDL074C, strain BRE1, active compounds read low 1.02 | locus YDL101C, strain DUN1, active compounds read low 0.977 | locus YDL134C, strain PPH21, active compounds read low 0.978 | locus YDL185W, strain tfp1, active compounds read low 0.983 | locus YDL192W, strain arf1, active compounds read low 0.978 | locus YDR001C, strain nth1, active compounds read low 0.965 | locus YDR069C, strain doa4, active compounds read low 0.981 | locus YDR101C, strain arx1, active compounds read low 1.01 | locus YDR137W, strain rgp1, active compounds read low 0.967 | locus YDR150W, strain NUM1, active compounds read low 0.956 | locus YDR159W, strain sac3, active compounds read low 1.02 | locus YDR162C, strain NBP2, active compounds read low 0.968 | locus YDR195W, strain ref2 0.982 | locus YDR297W, strain sur2, active compounds read low 0.974 | locus YDR318W, strain mcm21, active compounds read low 0.999 | locus YDR334W, strain swr1, active compounds read low 0.941 | locus YDR335W, strain msn5, active compounds read low 0.971 | locus YDR388W, active compounds read low 0.997 | locus YDR392W, strain spt3, active compounds read low 0.956 | locus YDR502C, strain sam2, active compounds read low 0.98 | locus YEL003W, strain gim4, active compounds read low 0.989 | locus YEL037C, strain rad23, active compounds read low 0.976 | locus YEL061C, strain CIN8 (second series), active compounds read low 0.975 | locus YEL061C, strain CIN8, active compounds read low 0.979 | locus YER015W, strain faa2, active compounds read low 0.982 | locus YER016W, strain bim1, active compounds read low 0.984 | locus YER110C, active compounds read low 0.965 | locus YER111C, strain swi4, active compounds read low 0.981 | locus YER155C, strain BEM2 (second series), active compounds read low 1.03 | locus YER155C, strain BEM2, active compounds read low 1.01 | locus YER167W, strain BCK2, active compounds read low 0.988 | locus YFR010W, strain ubp6, active compounds read low 0.981 | locus YGL078C, strain dbp3, active compounds read low 0.973 | locus YGL086W, strain mad1, active compounds read low 0.982 | locus YGL167C, strain pmr1, active compounds read low 0.984 | locus YGL173C, strain kem1, active compounds read low 0.981 | locus YGL227W, strain vid30, active compounds read low 0.981 | locus YGL240W, strain doc1, active compounds read low 0.993 | locus YGL248W, strain PDE1, active compounds read low 0.976 | locus YGL253W, strain hxk2, active compounds read low 0.977 | locus YGR078C, strain PAC10, active compounds read low 0.98 | locus YGR135W, strain pre9, active compounds read low 0.991 | locus YGR229C, strain SMI1, active compounds read low 0.998 | locus YGR252W, strain gcn5, active compounds read low 0.904 | locus YHR013C, strain ard1, active compounds read low 0.948 | locus YHR027C, strain rpn1, active compounds read low 0.962 | locus YHR030C, strain SLT2, active compounds read low 0.985 and 1.07 | locus YHR079C, strain IRE1 (second series), active compounds read low 1.01 | locus YHR079C, strain IRE1, active compounds read low 1.05 | locus YHR094C, strain hxt1, active compounds read low 0.99 | locus YHR129C, strain ARP1, active compounds read low 0.994 | locus YHR142W, strain chs7, active compounds read low 0.933 | locus YHR200W, strain rpn10, active compounds read low 0.997 | locus YIL066C, strain RNR3, active compounds read low 0.97 | locus YIL073C, strain SPO22, active compounds read low 1.01 | locus YIL125W, strain kgd1, active compounds read low 0.989 | locus YIR030C, strain dcg1, active compounds read low 0.983 | locus YJL092W, strain hpr5, active compounds read low 0.985 | locus YJL095W, strain BCK1 (second series), active compounds read low 0.98 | locus YJL095W, strain BCK1, active compounds read low 1.02 and 1.04 | locus YJL115W, strain asf1, active compounds read low 0.958 | locus YJL129C, strain trk1, active compounds read low 0.968 | locus YJL134W, strain LCB3, active compounds read low 0.978 | locus YJL154C, strain vps35, active compounds read low 0.963 | locus YJL164C, strain tpk1, active compounds read low 0.996 | locus YJL166W, strain qcr8, active compounds read low 0.96 | locus YJL168C, strain set2, active compounds read low 0.993 | locus YJL187C, strain SWE1 (second series), active compounds read low 0.985 | locus YJL187C, strain SWE1, active compounds read low 0.981 | locus YJR043C, strain POL32, active compounds read low 1.02 | locus YJR066W, strain TOR1, active compounds read low 1.01
